Records with an inconclusive call do not appear. A call without a number means that no potency is given here. Calls of active or inactive are those of the source. Calls come from the whole dose curve; as a rule, active = well fitted curve in the direction sought with a large enough effect; inconclusive = small, poorly fitted or top-dose-only effect, or another doubt; inactive = no such curve, though single readings can be large; an effect the other way counts as inactive or inconclusive.
Key:
[1] = molecular target: Cellular tumor antigen p53 (Homo sapiens) (UniProt P04637); test: Primary qHTS for small molecule compounds that upregulate eGFP-tagged delta133p53alpha (in N-terminal) cells. (AID 2060322); conditions: NCI-H358 eGFP-delta133p53alpha fluorescence, 24 h; activation: hits give high values; note: nearly all actives have a fitted effect of over 75% in size; note: potency is the fitted concentration of half-maximal effect;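 for activation: cells pre-induced with doxycycline then dosed without doxycycline; series mostly up to about 56 µM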
Procedure, shortened: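 NCI-H358 cells pre-induced 24 h with 10 ng/ml doxycycline for eGFP-delta133p53alpha, plated dox-free and exposed 24 h at 37C to titrated compounds. Fixed, Hoechst-stained; gated GFP peak intensity by laser scanning cytometry, normalized to DMSO (0%) and 57.5 uM 5-azacytidine (100%).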

[2] = molecular target: Aldehyde dehydrogenase, mitochondrial (Homo sapiens) (UniProt P05091); test: qHTS for Inhibitors of the Aldehyde Dehydrogenase Family (ALDH2) Primary screen (AID 2061308); note: nearly all actives have a fitted effect of over 55% in size
[3] = molecular target: Retinaldehyde dehydrogenase 3 (Homo sapiens) (UniProt P47895); test: qHTS for Inhibitors of the Aldehyde Dehydrogenase Family (ALDH1A3) Primary screen (AID 2061315)

Sequence of Cellular tumor antigen p53 (Homo sapiens) (P04637 whole entry, looked up): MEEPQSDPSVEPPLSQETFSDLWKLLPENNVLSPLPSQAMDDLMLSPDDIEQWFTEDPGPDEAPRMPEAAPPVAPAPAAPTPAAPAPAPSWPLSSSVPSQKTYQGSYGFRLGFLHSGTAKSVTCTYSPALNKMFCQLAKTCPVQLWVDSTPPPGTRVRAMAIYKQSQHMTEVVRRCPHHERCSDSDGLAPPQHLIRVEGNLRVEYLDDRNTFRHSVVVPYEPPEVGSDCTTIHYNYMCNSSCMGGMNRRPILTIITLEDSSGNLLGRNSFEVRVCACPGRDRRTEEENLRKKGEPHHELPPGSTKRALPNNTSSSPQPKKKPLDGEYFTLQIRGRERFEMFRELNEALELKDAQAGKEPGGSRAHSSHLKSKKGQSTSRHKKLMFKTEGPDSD

| SMILES | activation [1] | Potency [2] | Potency [3] | Potency [1] |
| --- | --- | --- | --- | --- |
| C[C@@H]1O[C@@H](O[C@@H]2[C@@H](O)[C@@H](O)[C@H](O[C@@H]3[C@@H](O)[C@@H](O[C@]4(CO)O[C@H](CO)[C@@H](O)[C@@H]4OC(=O)/C=C/c4ccc(O)cc4)O[C@H](CO)[C@H]3OC(=O)/C=C/c3ccc(O)cc3)O[C@H]2C)[C@H](O)[C@H](O)[C@H]1O | 3.82% (inactive) | inactive | inactive | – |
| Fc1ccccc1CNCc1ccc(-c2ccnc3[nH]ccc23)cc1 | 7.14% (inactive) | inactive | inactive | – |
| Cc1c(N2C(=O)c3ccc(C(=O)O)cc3C2=O)c(=O)n(-c2ccccc2)n1C | -5% (inactive) | inactive | inactive | – |
| Cc1ncc([N+](=O)[O-])n1C[C@H](O)CN1CCOCC1 | 2.33% (inactive) | inactive | inactive | – |
| Clc1ccc(Nc2nc3ccccc3c3nc(C4CCCCC4)[nH]c23)cc1Cl | 22% (inactive) | inactive | inactive | – |
| COC(=O)[C@H](OC(C)=O)[C@H]1C(C)(C)C(=O)[C@H]2CC3=C4CC(=O)O[C@@H](c5ccoc5)[C@]4(C)CCC3[C@@]1(C)C2=O (some centres not stated) | 2.68% (inactive) | inactive | inactive | – |
| C=C1CC2C3(C)C(OC(C)=O)CC(=O)OC(C)(C)C3C(O)C(OC(C)=O)C2(C)C2C(=O)OC(C)C(=O)C12C (configuration not stated) | -19.8% (inactive) | inactive | inactive | – |
| C[C@@H]1CC[C@]2(C(=O)O[C@@H]3O[C@H](CO[C@@H]4O[C@H](CO)[C@@H](O[C@@H]5O[C@@H](C)[C@H](O)[C@@H](O)[C@H]5O)[C@H](O)[C@H]4O)[C@@H](O)[C@H](O)[C@H]3O)CC[C@]3(C)C(=CCC4[C@@]5(C)C[C@@H](O)[C@H](O)[C@@](C)(CO)C5CC[C@]43C)C2[C@H]1C (some centres not stated) | -19.6% (inactive) | inactive | inactive | – |
| COc1cc(-c2cc(-c3cccc(O)c3)cnc2N)cc(OC)c1OC | – | inactive | inactive | 16.9 µM (active) |

Source: PubChem BioAssay (NCATS)
